# Screening data from PubChem.
# Hits are enriched below; roughly 19% of the tested compounds scored in any of these assays.
# ELG1 DNA repair – ELG1-dependent DNA repair inhibition; HEK293T ELG1-luciferase reporter, luminescence, 16 h; DNA damage induced by 5-fluorouridine; Potency, µM (highest dose often 46.1 µM), for inactives: at the highest dose activity change, negative = inhibition, actives largely listed as inhibitors; hit rate 2.3% among 330,000; AID 504467; further: potency means the concentration at half of the fitted maximal effect; nearly all actives have a fitted effect of over 55% in size
#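 Step one: seed 2,000 cells per well. Step two: pin-transfer compound or DMSO alongside 5-fluorouridine. Step three: incubate 16 hr, 37 °C, 5% CO2. Step four: add ONE-Glo, wait 30 min, read luminescence.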
# TDP1 cell noCPT – qHTS for Inhibitors of human tyrosyl-DNA phosphodiesterase 1 (TDP1): qHTS in cells in absence of CPT. DT40 Tdp1-/- hTDP1 cells, no CPT, ATP luminescence, 48 h. Potency, µM (doses to about 46.2 µM), for the others: top-dose activity change, negative = growth inhibition, actives largely listed as inhibitors. hit rate 15% among 420,000. AID 686978, 2013; further: potency means the concentration at half of the fitted maximal effect; nearly all actives have a fitted effect of over 55% in size
#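 Compound effects on proliferation are scored in DT40 Tdp1-/-;hTDP1 cells in the absence of CPT. ATP levels (CellTiter-Glo luminescence) are recorded after a ≥48 hr, 37 °C incubation.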
# HT1080-NT tox – kills 2HG-producing HT-1080-NT fibrosarcoma cells | HT-1080-NT fibrosarcoma viability, CellTiter-Glo ATP luminescence, 48 h | Potency, µM (highest dose often 46.1 µM), for inactives: at the top dose activity, negative = less viability, usual class: cytotoxic | hit rate 1.6% among 360,000;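 further: NT is the 2HG producing partner of a matched IDH1 knockdown line; potency means the concentration at half of the fitted maximal effect; 0% = DMSO-treated cells and -100% = media-only wells without cells; nearly all actives have a fitted effect of over 55% in size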
#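 Fibrosarcoma NT cells, 750 per well in 5% FBS RPMI, were exposed to compound for 48 hours. Viability: CellTiter-Glo luminescence.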
# HT1080 IDH1KD tx – kills HT-1080 cells with IDH1 knockdown | HT-1080 IDH1 knockdown viability, ATP luminescence, 48 h | Potency, µM (highest dose often 46.1 µM), for the others: top-dose activity, negative = toxicity, usual class: cytotoxic | hit rate 2% among 360,000;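 further: potency means the concentration at half of the fitted maximal effect; 0% = DMSO wells and -100% = cell-free medium wells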
#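 In this qHTS, HT-1080 cells depleted of IDH1 are exposed for 48 h at 37 °C to compound titrations. Toxicity is scored from CellTiter-Glo luminescence, with DMSO as full viability and medium alone as none.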
# IL-1B inflam inh – blocks inflammasome-driven IL-1 beta release; THP-1 LPS/ATP IL-1B secretion, AlphaLISA, 16 h; stronger effect = lower value; activity change, % at 57.5 µM; hit rate 4.7% among 360,000; in the data active means activity change below about -50%; inconclusive means mostly about -30% to -49%
#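 THP-1 cells pretreated 1 hr with compounds (up to 57.5 uM final), then stimulated with LPS (250 ng/mL final) plus ATP (1.25 mM final); secreted IL-1B measured by AlphaLISA after 16 hr, decreased signal indicating inhibition.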
# DT40 TDP1 CPT – DT40-hTDP1 cell growth loss with CPT | chicken DT40 Tdp1-/-;hTDP1 cells + 20 nM CPT, ATP luminescence, 48 h | Potency, µM (titrated, usually from 46.2 µM), for the others: at the top dose activity change, negative = growth inhibition, most hits filed as inhibitors | hit rate 12% among 420,000; further: potency means the concentration at half of the fitted maximal effect; nearly all actives have a fitted effect of over 55% in size
#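 Chicken DT40 Tdp1-/- cells complemented with human TDP1, 400 cells/well, exposed to compounds plus 20 nM camptothecin for at least 48 h at 37 C; viability read as ATP content by CellTiter-Glo luminescence.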
# * marks the source's active call; other numbers are inactive results; u = inconclusive; x = no result given; [ ] = dose if it differs, or a comment. Unless noted, the call rests on the fitted dose curve; in most records, active means well fitted curve in the direction sought with a large enough effect; inconclusive means small, poorly fitted or top-dose-only effect, or another doubt; inactive means no such curve, though single readings can be large; an effect the other way counts as inactive or inconclusive. Unless noted, on the % scale 0 is the no-effect control and ±100 the full control effect.
SMILES,ELG1 DNA repair,TDP1 cell noCPT,HT1080-NT tox,HT1080 IDH1KD tx,IL-1B inflam inh,DT40 TDP1 CPT
COc1cc(OC)c(OC)cc1CN1CCN(Cc2ccc(SC)cc2)CC1,u,13µM*,-5.1%,-3.9%,-3.0,u
COC(=O)c1ccc2nc(-c3cccc(Cl)c3)c(Cc3ccsc3)n2c1,x,16.4µM*,-21.7%,u,1.6,u
COC(=O)c1cc2sccc2n1Cc1c(C)cc(C)cc1C,x,u,x,x,x,2.3%
CN(NS(=O)(=O)c1ccc(F)cc1)c1ncc(C(F)(F)F)cc1Cl,-15.1%,-13.8%,1.5%,10.3%,4.2,-1.2%
N#Cc1ccccc1CCN1C(=O)c2ccccc2C1=O,u,6.0%,0.8%,21.3%,11.9,-2.1%
COc1ccc(N/N=C(\C#N)C(=N)N2CCCCC2)cc1,u,u,2.1%,-29.9%,-24.2,-12.8%
CC(C)(C)c1ccc(S(=O)(=O)N2CCN(Cc3cc4c(cc3O)OCO4)CC2)cc1,11.4%,-8.6%,10.1%,1.7%,-20.8,6.0%
Cc1cccc(NC(=O)CN2C(=O)N/C(=C/c3cc(C)n(-c4cccnc4)c3C)C2=O)c1,20.2%,u,-8.2%,-7.1%,14.1,7.6%
Cc1ccc(N2C(=O)CC(Sc3nccc(C)n3)C2=O)cc1 (stereo not drawn),1.5%,u,7.3%,12.5%,32.7,u
N#Cc1c(C(F)(F)F)cc(-c2cccs2)nc1SCC(=O)Nc1ccccc1F,x,u,x,x,x,-27.9%
CCOC(=O)Cn1cc(-c2ccccc2)nn1,6.9%,-3.5%,16.0%,8.7%,40.5,15.4%
N#C/C(=N\Nc1ccc(Cl)c(Cl)c1)C(=O)C1CC1,u,6.51µM*,u,2.91µM*,u,20.6µM*
C[C@@H]1CN([C@@H](C)CO)C(=O)CCCn2nncc2CO[C@@H]1CN(C)C(=O)c1ccccc1,x,-2.6%,14.4%,2.3%,4.3,8.5%
CC(C)C(N)c1csc(Nc2ccc(C(=O)c3ccccc3)cc2)n1 (stereo not drawn),x,u,u,u,-59.7*,u
N#Cc1c(NCCN)nc(-c2ccccc2)c2c1CCCC2,11.9%,u,u,u,-55.1*,u
CCOc1cc(C#N)c(NC(=O)c2ccco2)cc1OCC,u,6.51µM*,u,u,20.7,11.6µM*
Cc1cc(C2=NNC(=NC3CC3)SC2)c(C)n1-c1ccccc1F,u,20.6µM*,u,u,0.0,16.4µM*
CCOC(=O)c1ccc(N2C(=O)c3n[nH]c(-c4ccco4)c3C2c2ccc(O)c(OCC)c2)cc1 (stereo not drawn),x,14.6µM*,x,x,x,16.4µM*
COc1ccc(C)cc1-n1c(-c2ccc(Cl)cc2)cc2c1CC(C)(C)CC2=O,x,14.6µM*,x,x,x,u
COc1ccc(CCNc2c3ccccc3nc3ccccc23)cc1OC,u,20.6µM*,20.6µM*,u,-93.9*,u
O=C(COc1ccc(Cl)cc1)NN=C1CCCCCCC1,-0.2%,-7.0%,5.1%,0.3%,-11.9,16.3%
CCN(CC)c1ccc(/C=N/NC(=O)CN2CCCc3ccccc32)cc1,u,u,-0.7%,-4.1%,-12.2,u
CSc1ccc(CN2CCC(C)(Oc3ccccc3C)C2)cc1 (stereo not drawn),x,u,u,-23.6%,45.9,u
COc1ccc(C(NC(=O)C2CCN(CCOc3ccc(Cl)cc3Cl)CC2)c2cccs2)cc1 (stereo not drawn),x,16.4µM*,-22.6%,u,-21.5,u
CCCCn1c(=O)[nH]c(=O)c2c1nc(-c1ccc(OC(F)F)c(OC)c1)n2C,-11.8%,-22.9%,11.6%,1.6%,57.0,-26.8%
CCOC(=O)C1=C(CN2CCN(c3ccccc3F)CC2)NC(=O)NC1c1ccc(Cl)cc1 (stereo not drawn),x,16.4µM*,x,x,x,25.9µM*
Cc1ccc(-n2ccnc2SCC(=O)N(CC(C)C)C2CCS(=O)(=O)C2)c(C)c1 (stereo not drawn),3.0%,18.4µM*,-2.6%,2.9%,-18.7,u
